Experimental data published in PubChem BioAssay (NCATS).
Records with an inconclusive call do not appear. The source made the active and inactive calls. Unless noted, calls follow the shape of the dose curve; as a rule, active = well fitted curve in the direction sought with a large enough effect; inconclusive = small, poorly fitted or top-dose-only effect, or another doubt; inactive = no such curve, though single readings can be large; an effect the other way counts as inactive or inconclusive.

Legend:
[1] = molecular target: Chromobox protein homolog 1 (Homo sapiens) (UniProt P83916); assay: qHTS Validation Assay for Inhibitors of HP1-beta Chromodomain Interactions with Methylated Histone Tails (AID 488953);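 also: loss of AlphaScreen luminescence from HP1-beta binding biotinylated H3K9me3 peptide; series mostly up to about 110 µM; % is scaled to controls: 0 for no effect and ±100 for the full control effect; nearly all actives have a fitted effect of over 50% in size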
Procedure, shortened: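 50 nM HP1-beta + 50 nM biotin-H3(1-18)K9me3, PBS pH 7.4, 0.01% Tween-20, 30 min RT; compound added, 30 min RT; AlphaScreen beads 10 ug/mL final, 30 min dark; luminescence read.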

[2] = molecular target: Transient receptor potential cation channel subfamily V member 1 (Homo sapiens) (UniProt Q8NER1); assay: HTS Assay for Compounds that Act as Enhancers of the Vanilloid Receptor 1 (AID 488979); also: 0% is about no effect
Procedure, shortened: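 Calcium influx kinetics via Fluo-8 (480/520 nm) in TRPV1-expressing cells, 2000/well cultured overnight at 35.5C. Compound-alone read 3 min (agonist phase), followed by EC20 capsaicin challenge for 2 min (enhancer phase).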

[3] = molecular target: Thyrotropin receptor (Homo sapiens) (UniProt P16473); assay: qHTS Assay for Antagonists of the Thyroid Stimulating Hormone Receptor (AID 488980); also: series mostly up to about 58 µM; 0% is about no effect
Procedure, shortened: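 Readout is cAMP by HTRF competition between cellular cAMP and cAMP-d2 for a cryptate-labelled antibody. Antagonism was assessed in TSHR-transfected HEK293 cells stimulated with 4 nM TSH (EC80, final) in the presence of RO 20-1724.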

[4] = molecular target: D(1A) dopamine receptor (Homo sapiens) (UniProt P21728); assay: HTS Assay for Allosteric Agonists of the Human D1 Dopamine Receptor: Primary Screen for Agonists (AID 488981); also: 0% is about no effect
D(1A) dopamine receptor (Homo sapiens), sequence (P21728 whole entry, looked up): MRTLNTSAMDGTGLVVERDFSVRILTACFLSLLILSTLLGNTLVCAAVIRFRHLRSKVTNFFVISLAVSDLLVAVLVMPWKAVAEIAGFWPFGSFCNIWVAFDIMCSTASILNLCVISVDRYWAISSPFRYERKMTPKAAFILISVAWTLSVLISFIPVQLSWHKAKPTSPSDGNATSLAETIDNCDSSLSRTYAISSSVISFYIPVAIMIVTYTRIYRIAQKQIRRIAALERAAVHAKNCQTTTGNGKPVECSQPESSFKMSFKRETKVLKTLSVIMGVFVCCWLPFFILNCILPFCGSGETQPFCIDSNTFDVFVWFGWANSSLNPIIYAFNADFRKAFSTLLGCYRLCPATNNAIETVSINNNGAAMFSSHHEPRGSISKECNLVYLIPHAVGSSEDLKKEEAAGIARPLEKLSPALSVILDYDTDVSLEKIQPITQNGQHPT
Procedure, shortened: (§1)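 Calcium flux in an inducible, force-coupled HEK293 Trex D1 line (overnight at 30 C): agonist mode is the 180 s kinetic read after compound; potentiator mode is the following 180 s read after dopamine at EC20.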

[5] = molecular target: D(1A) dopamine receptor (Homo sapiens) (UniProt P21728); assay: HTS Assay for Allosteric Agonists of the Human D1 Dopamine Receptor: Primary Screen for Potentiators (AID 488982); also: 0% is about no effect
Procedure, shortened: as §1

[6] = molecular target: D(1A) dopamine receptor (Homo sapiens) (UniProt P21728); assay: HTS Assay for Allosteric Agonists of the Human D1 Dopamine Receptor: Primary Screen for Antagonists (AID 488983);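 also: calcium flux response to an EC80 dopamine challenge measured with no-wash dye; % is scaled to controls: 0 for no effect and ±100 for the full control effect; nearly all actives have a fitted effect of over 65% in size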
Procedure, shortened: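 Cells are induced with tetracycline and incubated overnight at 30 C, then loaded with calcium dye for 30 to 90 minutes at room temperature. Compound addition is followed by a 180 s read, then an EC80 dopamine addition and another 180 s read.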

[7] = molecular target: ATP-dependent 6-phosphofructokinase (Trypanosoma brucei brucei) (UniProt O15648); assay: qHTS Assay to Find Inhibitors of T. brucei phosphofructokinase: hit validation (AID 492961);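 also: luminescence reports ADP formed as PFK phosphorylates fructose-6-phosphate with ATP; series mostly up to about 51 µM; % is scaled to controls: 0 for no effect and ±100 for the full control effect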
ATP-dependent 6-phosphofructokinase (Trypanosoma brucei brucei), sequence (O15648 whole entry, looked up): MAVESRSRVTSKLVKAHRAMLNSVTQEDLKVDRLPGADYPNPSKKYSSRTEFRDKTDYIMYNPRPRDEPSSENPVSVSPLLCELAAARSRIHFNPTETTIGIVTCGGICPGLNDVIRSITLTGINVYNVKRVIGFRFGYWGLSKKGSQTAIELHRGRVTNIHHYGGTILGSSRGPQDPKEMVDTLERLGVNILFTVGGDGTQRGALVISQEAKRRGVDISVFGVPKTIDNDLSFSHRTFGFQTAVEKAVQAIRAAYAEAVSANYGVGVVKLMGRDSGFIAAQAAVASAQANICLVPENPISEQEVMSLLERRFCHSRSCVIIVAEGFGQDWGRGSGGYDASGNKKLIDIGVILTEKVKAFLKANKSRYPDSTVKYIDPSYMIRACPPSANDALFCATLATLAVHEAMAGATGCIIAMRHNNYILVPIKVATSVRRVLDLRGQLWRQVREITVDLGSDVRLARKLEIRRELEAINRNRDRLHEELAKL
Procedure, shortened: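 Measures ADP output of PFK (1.25 nM) at 0.1 mM ATP, 0.5 mM F6P, pH 8.0 TEA buffer with 5 mM MgCl2. No-enzyme wells define full inhibition; uninhibited enzyme wells define zero.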

[8] = molecular target: ATPase family AAA domain-containing protein 5 (Homo sapiens) (UniProt Q96QE3); assay: Validation screen for small molecules that inhibit ELG1-dependent DNA repair in human embryonic kidney (HEK293T) cells expressing luciferase-tagged ELG1 (AID 493107);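 also: cells co-treated with the DNA-damaging agent 5-fluorouridine alongside compound; series mostly up to about 46 µM; % is scaled to controls: 0 for no effect and ±100 for the full control effect; inhibitors lower the ELG1-luciferase luminescence signal; nearly all actives have a fitted effect of over 70% in size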
ATPase family AAA domain-containing protein 5 (Homo sapiens), sequence (Q96QE3 whole entry, looked up, the tested form may be a part): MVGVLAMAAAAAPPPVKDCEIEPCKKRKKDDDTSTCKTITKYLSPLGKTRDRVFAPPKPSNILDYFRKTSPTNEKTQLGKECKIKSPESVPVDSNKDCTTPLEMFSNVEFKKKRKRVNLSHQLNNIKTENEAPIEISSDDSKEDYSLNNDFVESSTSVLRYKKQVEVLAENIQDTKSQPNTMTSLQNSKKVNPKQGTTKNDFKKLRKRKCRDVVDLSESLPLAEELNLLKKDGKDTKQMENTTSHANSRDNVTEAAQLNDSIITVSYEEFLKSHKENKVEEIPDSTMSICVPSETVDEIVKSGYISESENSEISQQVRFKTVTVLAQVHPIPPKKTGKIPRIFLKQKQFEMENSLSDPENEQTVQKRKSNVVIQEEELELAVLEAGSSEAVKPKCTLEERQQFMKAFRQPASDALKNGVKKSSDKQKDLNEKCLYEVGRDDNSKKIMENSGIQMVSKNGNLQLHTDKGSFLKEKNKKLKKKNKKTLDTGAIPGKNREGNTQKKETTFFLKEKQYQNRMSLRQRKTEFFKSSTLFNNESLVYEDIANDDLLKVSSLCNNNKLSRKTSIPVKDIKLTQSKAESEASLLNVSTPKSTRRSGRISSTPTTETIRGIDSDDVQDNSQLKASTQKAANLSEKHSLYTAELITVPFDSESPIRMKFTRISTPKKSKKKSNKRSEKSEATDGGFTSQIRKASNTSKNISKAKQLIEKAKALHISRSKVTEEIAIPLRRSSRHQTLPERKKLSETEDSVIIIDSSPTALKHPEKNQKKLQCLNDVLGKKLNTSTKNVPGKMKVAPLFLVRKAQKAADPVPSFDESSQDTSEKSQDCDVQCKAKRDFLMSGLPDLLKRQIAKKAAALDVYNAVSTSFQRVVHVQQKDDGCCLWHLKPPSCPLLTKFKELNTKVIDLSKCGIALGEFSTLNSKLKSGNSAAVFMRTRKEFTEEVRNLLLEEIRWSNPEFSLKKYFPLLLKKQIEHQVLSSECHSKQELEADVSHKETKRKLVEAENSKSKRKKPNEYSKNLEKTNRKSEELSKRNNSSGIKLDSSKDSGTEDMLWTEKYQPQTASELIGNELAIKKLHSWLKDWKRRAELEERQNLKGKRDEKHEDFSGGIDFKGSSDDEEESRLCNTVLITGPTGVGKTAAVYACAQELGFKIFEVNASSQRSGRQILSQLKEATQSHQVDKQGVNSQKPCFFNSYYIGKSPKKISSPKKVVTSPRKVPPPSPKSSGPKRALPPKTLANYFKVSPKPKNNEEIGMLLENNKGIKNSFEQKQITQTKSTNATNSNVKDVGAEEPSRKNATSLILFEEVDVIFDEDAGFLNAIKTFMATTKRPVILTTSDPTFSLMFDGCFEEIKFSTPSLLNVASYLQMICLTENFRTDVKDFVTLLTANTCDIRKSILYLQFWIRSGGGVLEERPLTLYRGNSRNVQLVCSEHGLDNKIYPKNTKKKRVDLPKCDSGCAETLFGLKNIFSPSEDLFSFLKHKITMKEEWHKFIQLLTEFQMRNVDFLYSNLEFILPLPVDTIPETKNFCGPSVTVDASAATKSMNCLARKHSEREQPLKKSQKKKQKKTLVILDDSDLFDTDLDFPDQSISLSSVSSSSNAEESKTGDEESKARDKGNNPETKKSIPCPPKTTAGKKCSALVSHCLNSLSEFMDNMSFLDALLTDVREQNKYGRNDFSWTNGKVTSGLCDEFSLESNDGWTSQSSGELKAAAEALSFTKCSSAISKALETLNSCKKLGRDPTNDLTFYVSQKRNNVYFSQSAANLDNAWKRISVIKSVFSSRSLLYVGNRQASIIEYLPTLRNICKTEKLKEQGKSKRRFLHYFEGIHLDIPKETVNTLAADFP
Procedure, shortened: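 Luminescence from ONE-Glo, developed 30 min at room temperature, served as read-out of ELG1-luciferase levels. Beforehand, reporter HEK293T cells received 5-fluorouridine plus test compound for 16 hr at 37 °C.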

[9] = molecular target: Thyrotropin-releasing hormone receptor (Homo sapiens) (UniProt P34981); assay: qHTS for Small Molecule Agonists and Allosteric Enhancers of Human TRH Receptor: Validation Screen for Agonists (AID 493127;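 active = calcium activation more than 3 SD above the typical response in the agonist read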;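 also: intracellular calcium rise by fluo-8 fluorescence before TRH EC20 addition; 0% is about no effect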); details: TRH receptor agonist cell assay; at 2 µM; stronger effect = higher value
Thyrotropin-releasing hormone receptor (Homo sapiens), sequence (P34981 whole entry, looked up): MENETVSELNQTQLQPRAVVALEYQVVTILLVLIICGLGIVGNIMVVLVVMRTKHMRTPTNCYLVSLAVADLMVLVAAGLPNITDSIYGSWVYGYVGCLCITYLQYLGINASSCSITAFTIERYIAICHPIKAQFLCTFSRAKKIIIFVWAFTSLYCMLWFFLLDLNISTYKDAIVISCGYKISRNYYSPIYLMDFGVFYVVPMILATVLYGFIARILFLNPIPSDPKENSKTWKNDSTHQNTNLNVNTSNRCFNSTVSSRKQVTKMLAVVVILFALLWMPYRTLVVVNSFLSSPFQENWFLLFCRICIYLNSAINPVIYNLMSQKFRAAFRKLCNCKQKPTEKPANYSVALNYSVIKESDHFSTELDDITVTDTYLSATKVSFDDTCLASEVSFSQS
Procedure, shortened: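 Cells 2000/well, 10% FCS, 18 h 33.5C/5% CO2 → fluo-8 Ca dye, RT 30 min–1.5 h → FDSS baseline 10 × 1 s → compound added → 230 cycles (1 s/cycle) agonist mode. TRH controls.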

[10] = qHTS for Inhibitors of Cell Surface uPA Generation: Validation Assay (AID 493164); also: 0% is about no effect
Procedure, shortened: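 RAW 264.7 cells (4000/well) were plated overnight, then exposed for 18 h at 37 C, 5% CO2 to compounds in a 7-point 1:5 titration (2.45 nM–38.3 uM final). Intracellular ATP was read by ATP-Lite luminescence.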

[11] = molecular target: Galactokinase (Homo sapiens) (UniProt P51570); assay: qHTS Validation Assay for Inhibitors of Human Galactokinase (GALK) (AID 493189); also: 0% is about no effect
Galactokinase (Homo sapiens), sequence (P51570 whole entry, looked up): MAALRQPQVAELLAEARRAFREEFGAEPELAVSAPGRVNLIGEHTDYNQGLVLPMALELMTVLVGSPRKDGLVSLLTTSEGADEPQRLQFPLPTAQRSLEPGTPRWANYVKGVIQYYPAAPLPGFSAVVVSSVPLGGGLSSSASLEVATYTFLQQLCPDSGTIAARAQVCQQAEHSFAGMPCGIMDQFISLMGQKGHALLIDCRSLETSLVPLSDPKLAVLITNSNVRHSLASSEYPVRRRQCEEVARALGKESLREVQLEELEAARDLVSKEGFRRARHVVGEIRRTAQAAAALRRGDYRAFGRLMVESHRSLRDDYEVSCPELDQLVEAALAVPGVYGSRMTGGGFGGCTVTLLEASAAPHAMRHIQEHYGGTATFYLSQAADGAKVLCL
Procedure, shortened: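 5 nM GALK / 100 uM galactose / 35 uM ATP, 20 mM HEPES pH8.0, 5 mM MgCl2, 60 mM NaCl, 1 mM DTT, 0.01% BSA (final). RT 1 h; Kinase-Glo Plus luminescence.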

[12] = Validation screen for small molecules that induce DNA re-replication in SW480 colon adenocarcinoma cells (AID 504364); also: 0% is about no effect
Procedure, shortened: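 250 cells/well; compound pinned in; 48 hr, 37 C, 5% CO2; Hoechst added, 40 min; nuclear fluorescence imaged, 405 ex / 500-530 em; re-replication scored as increase in high-intensity nuclei.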

[13] = molecular target: Peptidyl-prolyl cis-trans isomerase NIMA-interacting 1 (Homo sapiens) (UniProt Q13526); assay: qHTS Validation Assay to Find Inhibitors of Pin1 (AID 504536; active = well fitted inhibition curve with a large enough effect in the polarisation, with a control signal flat, not every such curve was filed as active; the % refers to the polarisation;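 also: 0% = full Pin1 enzyme wells and -100% = no-enzyme wells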)
Procedure, shortened: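 Fluorescence polarization competition: compounds (titration) displace HiFluor-488-labeled Pin1-1b peptide from Pin1 (0.3 uM final) in pH 7.5 HEPES buffer with DTT, 10 min at room temperature; %Activity normalized to no-enzyme wells, curves fitted.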

[14] = molecular target: Phosphoglycerate kinase, glycosomal (Trypanosoma brucei brucei) (UniProt P07378); assay: qHTS Validation Assay to Find Inhibitors of Phosphoglycerate Kinase (AID 504547);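 also: control wells lack PGK and mark full inhibition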
Procedure, shortened: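 Inhibition of the enzyme is judged by a Kinase-Glo Plus luminescent signal following a one-hour incubation at room temperature. Because 1,3-BPG is unstable, it is made in situ by GAPDH at 100nM final; no-PGK wells define the baseline.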

[15] = molecular target: phosphoglycerate mutase (Leishmania major) (UniProt Q4Q090); assay: qHTS Validation Assay to Find Inhibitors of Phosphoglycerate Mutase (AID 504548); also: series mostly up to about 58 µM; % is scaled to controls: 0 for no effect and ±100 for the full control effect
phosphoglycerate mutase (Leishmania major), sequence (Q4Q090 1-553): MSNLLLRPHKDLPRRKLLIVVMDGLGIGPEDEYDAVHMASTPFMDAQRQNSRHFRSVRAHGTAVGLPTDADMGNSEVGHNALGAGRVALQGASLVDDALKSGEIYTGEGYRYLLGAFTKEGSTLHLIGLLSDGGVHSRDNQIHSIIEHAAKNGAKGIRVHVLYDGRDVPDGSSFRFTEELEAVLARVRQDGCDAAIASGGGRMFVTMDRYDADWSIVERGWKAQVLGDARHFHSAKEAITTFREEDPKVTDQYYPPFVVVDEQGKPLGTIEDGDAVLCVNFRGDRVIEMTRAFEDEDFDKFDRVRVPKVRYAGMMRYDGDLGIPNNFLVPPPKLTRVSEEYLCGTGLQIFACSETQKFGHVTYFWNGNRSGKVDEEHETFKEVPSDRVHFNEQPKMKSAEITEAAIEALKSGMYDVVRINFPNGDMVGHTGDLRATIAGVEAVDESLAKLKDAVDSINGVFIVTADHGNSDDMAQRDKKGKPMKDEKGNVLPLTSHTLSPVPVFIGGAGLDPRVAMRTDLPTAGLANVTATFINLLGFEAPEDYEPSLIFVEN
Procedure, shortened: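 Luminescent end-point read-out via Kinase-GloPlus after a 10-minute development. Reaction: 1.25nM Leishmania major PGAM with substrate and compound, 45 minutes at room temperature in TEA buffer (pH 7.6) with MgCl2 and Tween-20.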

[16] = molecular target: Ubiquitin carboxyl-terminal hydrolase 1 (Homo sapiens) (UniProt O94782); assay: Inhibitors of USP1/UAF1: Pilot qHTS (AID 504865); also: nearly all actives have a fitted effect of over 35% in size; also: potency is read from the fitted curve at half-maximal effect
Procedure, shortened: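 In 50mM HEPES pH 7.8 containing 0.5mM EDTA, 1mM TCEP, 0.1 mg/ml BSA and 0.01% Tween-20, 1nM USP1/UAF1 is exposed to compound for 15 min, then Ub-Rho (150nM final) is added and fluorescence is read over time.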

[17] = qHTS for Inhibitors of ATXN expression: Validation of Cytotoxic Assay (AID 588349); also: % is scaled to controls: 0 for no effect and ±100 for the full control effect
Procedure, shortened: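 Read-out: ATP-based luminescence (CellTiter Glo) reflecting viability of HEK293 cells after 72 hr incubation at 37 degrees C with a concentration series of each compound.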

[18] = qHTS for Inhibitors of ATXN expression: Validation (AID 588378); also: series mostly up to about 57 µM; % is scaled to controls: 0 for no effect and ±100 for the full control effect; nearly all actives have a fitted effect of over 75% in size
Procedure, shortened: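 Compounds were pinned onto attached HEK293 cells carrying an ATXN2-firefly luciferase construct and incubated 24 hrs at 37 degrees C. Each well then received a fluorescent viability reagent followed by luciferase substrate for end-point luminescence.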

[19] = molecular target: M-phase phosphoprotein 8 (Homo sapiens) (UniProt Q99549); assay: qHTS Validation Assay for Inhibitors for MPP8 Chromodomain Interactions with Methylated Histone Tails (AID 488949);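 also: 50 nM MPP8 with 50 nM peptide preformed then compounds added for 30 min; AlphaScreen signal from MPP8 chromodomain bound to biotinylated H3K9me3 peptide; top concentration of the series differs between compounds; % is scaled to controls: 0 for no effect and ±100 for the full control effect; nearly all actives have a fitted effect of over 55% in size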
M-phase phosphoprotein 8 (Homo sapiens), sequence (Q99549 whole entry, looked up): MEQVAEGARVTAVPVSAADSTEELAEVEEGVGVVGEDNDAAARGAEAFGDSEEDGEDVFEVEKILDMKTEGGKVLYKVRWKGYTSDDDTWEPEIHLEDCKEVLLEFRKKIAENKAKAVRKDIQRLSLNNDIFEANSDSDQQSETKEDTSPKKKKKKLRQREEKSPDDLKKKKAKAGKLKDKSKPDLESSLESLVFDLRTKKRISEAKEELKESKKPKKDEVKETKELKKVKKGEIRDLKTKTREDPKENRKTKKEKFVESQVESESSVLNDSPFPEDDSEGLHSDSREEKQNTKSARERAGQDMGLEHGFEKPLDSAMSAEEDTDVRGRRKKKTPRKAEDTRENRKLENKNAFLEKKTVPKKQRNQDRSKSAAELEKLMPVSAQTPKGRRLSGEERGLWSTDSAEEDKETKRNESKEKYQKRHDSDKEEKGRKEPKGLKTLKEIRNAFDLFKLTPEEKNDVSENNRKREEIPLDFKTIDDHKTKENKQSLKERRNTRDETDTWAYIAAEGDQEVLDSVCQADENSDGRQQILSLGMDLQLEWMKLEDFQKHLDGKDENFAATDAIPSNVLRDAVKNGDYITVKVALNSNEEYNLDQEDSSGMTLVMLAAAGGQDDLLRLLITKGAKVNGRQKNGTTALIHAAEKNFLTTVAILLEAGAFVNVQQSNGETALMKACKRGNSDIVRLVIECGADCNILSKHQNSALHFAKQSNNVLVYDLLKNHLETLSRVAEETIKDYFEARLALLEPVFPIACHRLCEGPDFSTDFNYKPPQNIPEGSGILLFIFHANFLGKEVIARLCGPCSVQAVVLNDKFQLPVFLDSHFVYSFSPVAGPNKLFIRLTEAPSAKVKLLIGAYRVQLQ
Procedure, shortened: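 50 nM MPP8 + 50 nM b-H3K9me3 peptide, PBS pH 7.4/0.01% Tween-20, 30 min RT; + cpd 30 min RT; + AlphaScreen donor/Ni-chelate acceptor beads 10 ug/mL final, 30 min dark; luminescence read.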

[20] = Nrf2 qHTS screen for inhibitors: Validation (AID 493153; active = well fitted inhibition curve with a large enough effect in the main read-out, with a control signal flat, not every such curve was filed as active); details: viability change: measured here: cytotoxicity max response
Procedure, shortened: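 Luminescence from an ARE-firefly luciferase reporter in A549 cells gives Nrf2 inhibition; an earlier CellTiter-Fluor fluorescent read flags cytotoxicity. Cells in 5% FBS OPTI-MEM received compound dilution series for 18-24 h at 37°C.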

O=C(O)CCc1nc(-c2ccccc2)c(-c2ccccc2)o1
inactive: Potency [1] | outcome [2] | outcome [3] | outcome [4] | outcome [5] | Potency [6] | outcome [7] | outcome [8] | activation [9] -0.125% | outcome [10] | outcome [11] | outcome [12] | outcome [13] | outcome [14] | outcome [15] | Potency [16] | Potency [17] | Potency [18]

Clc1ccc(C(c2ccc(Cl)cc2)n2cc[n+](CC(OCc3ccc(Cl)cc3Cl)c3ccc(Cl)cc3Cl)c2)cc1 (centres undefined)
inactive: outcome [4] | outcome [5] | Potency [6] | outcome [10] | outcome [13] | outcome [14] | outcome [15]

NCCS
-10.7%: viability change [20]
inactive: Potency [19] | outcome [2] | outcome [4] | outcome [5] | Potency [6] | outcome [7] | outcome [8] | activation [9] 1.25% | outcome [20] | outcome [10] | outcome [11] | outcome [12] | outcome [13] | outcome [14] | outcome [15] | Potency [16] | Potency [17] | Potency [18]

O=C1Nc2ccc(Cl)cc2C(C#CC2CC2)(C(F)(F)F)O1 (centres undefined)
inactive: outcome [7]

CC1(C)O[C@H]2C[C@@H]3[C@H]4CCC5=CC(=O)C=C[C@]5(C)[C@@]4(F)[C@@H](O)C[C@]3(C)[C@]2(C(=O)CO)O1
inactive: outcome [7] | Potency [16]

COc1ccc(Cc2nccc3cc(OC)c(OC)cc23)cc1OC
inactive: outcome [4] | outcome [5] | Potency [6] | outcome [7] | outcome [8] | outcome [10] | outcome [13] | outcome [14] | outcome [15] | Potency [17] | Potency [18]

CCCCC1C(=O)N(c2ccccc2)N(c2ccccc2)C1=O
inactive: Potency [19] | outcome [2] | outcome [3] | outcome [4] | Potency [6] | outcome [8] | activation [9] 1.38% | outcome [20] | outcome [10] | outcome [11] | outcome [12] | outcome [13] | outcome [14] | outcome [15] | Potency [16] | Potency [17] | Potency [18]
-3.3%: viability change [20]

CC(C)[C@H](CO)Nc1nc(Nc2ccc(C(=O)O)c(Cl)c2)c2ncn(C(C)C)c2n1
inactive: Potency [16]

O=C(O)c1c(Cl)c(Cl)c(Cl)c(Cl)c1-c1c2cc(I)c(=O)c(I)c-2oc2c(I)c(O)c(I)cc12
active: Potency [16] 20 µM
inactive: outcome [7]
